# Laboratory results as given in PubChem BioAssay AID1835 (Johns Hopkins Ion Channel Center, 2009).
# In all, about 2,400 compounds went through this assay and about 750 (31%) were called active. The list shows a part of the results. Unmarked numbers belong to inactive results.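 Rule for the calls: active = median signal gain over dofetilide-blocked control wells reaching their mean plus 3 SD, so readout 1 at least 0; inactive = the rest.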
# Target: Voltage-gated inwardly rectifying potassium channel KCNH2 (Homo sapiens) (UniProt Q12809)
# Assay: modulators restoring hERG flux under dofetilide – cell-based, thallium flux, duplicate retest, dofetilide IC70, confirmation (AID 1835)
# Settings: hERG cell line, FluxOR thallium flux, dofetilide-blocked; at 10 µM; hits give high values
# Voltage-gated inwardly rectifying potassium channel KCNH2 (Homo sapiens), sequence (Q12809 whole entry, looked up): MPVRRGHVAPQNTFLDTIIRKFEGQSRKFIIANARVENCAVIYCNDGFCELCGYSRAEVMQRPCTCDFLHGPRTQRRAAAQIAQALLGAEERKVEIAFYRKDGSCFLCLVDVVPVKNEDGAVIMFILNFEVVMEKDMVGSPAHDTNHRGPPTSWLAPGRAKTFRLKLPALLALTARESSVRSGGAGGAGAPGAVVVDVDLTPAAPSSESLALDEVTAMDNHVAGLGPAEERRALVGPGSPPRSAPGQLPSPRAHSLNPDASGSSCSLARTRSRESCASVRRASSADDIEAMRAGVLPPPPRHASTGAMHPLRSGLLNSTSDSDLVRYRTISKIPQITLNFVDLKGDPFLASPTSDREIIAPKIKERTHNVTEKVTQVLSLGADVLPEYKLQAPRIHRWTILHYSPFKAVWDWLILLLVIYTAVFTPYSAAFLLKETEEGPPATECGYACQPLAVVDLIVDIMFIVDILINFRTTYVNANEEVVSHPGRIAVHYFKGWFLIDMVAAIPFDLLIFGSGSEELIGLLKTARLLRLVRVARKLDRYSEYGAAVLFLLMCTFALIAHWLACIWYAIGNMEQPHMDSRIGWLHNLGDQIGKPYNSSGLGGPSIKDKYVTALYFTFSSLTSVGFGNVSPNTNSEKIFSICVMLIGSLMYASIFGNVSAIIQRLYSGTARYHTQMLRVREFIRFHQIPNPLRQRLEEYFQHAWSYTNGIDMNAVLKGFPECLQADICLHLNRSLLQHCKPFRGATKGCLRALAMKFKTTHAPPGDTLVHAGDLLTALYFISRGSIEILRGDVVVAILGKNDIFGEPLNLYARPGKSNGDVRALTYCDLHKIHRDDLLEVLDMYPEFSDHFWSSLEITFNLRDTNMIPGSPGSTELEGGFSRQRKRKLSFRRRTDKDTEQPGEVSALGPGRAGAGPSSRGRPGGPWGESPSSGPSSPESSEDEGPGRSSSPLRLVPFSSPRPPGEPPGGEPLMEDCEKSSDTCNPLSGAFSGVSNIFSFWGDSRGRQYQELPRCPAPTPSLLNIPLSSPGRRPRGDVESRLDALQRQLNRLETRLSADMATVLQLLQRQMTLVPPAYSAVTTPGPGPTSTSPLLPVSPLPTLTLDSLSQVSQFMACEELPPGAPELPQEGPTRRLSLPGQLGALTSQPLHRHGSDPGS
row,Compound,"activity increase over dofetilide control, less the hit threshold"
1,CCC1(C)Cc2c(sc3nc(SC)[nH]c(=S)c23)CO1 (stereo not given),87% (active)
2,Cc1ccc(-c2nc3ccc(Cl)cc3c(=O)n2O)cc1,78% (active)
3,O=C(NCc1cccnc1)c1ccc(NS(=O)(=O)c2ccc(F)cc2)cc1,-9%
4,CC(C)(C)NC(=O)C(=O)NNC(=O)c1ccccc1,-5%
5,COC(=O)c1c(NC(=O)C2CC=CCC2C(=O)O)sc(C)c1C (stereo not given),-13%
6,O=C(O)c1ccccc1P(=O)(c1ccccc1)c1ccccc1,-20%
7,O=C(O)c1ccc2c(c1)C(=O)N(c1cc([N+](=O)[O-])ccn1)C2=O,-3%
8,Cc1ccc(-n2ncc3c(SCC(=O)NNC(=O)c4ccco4)ncnc32)cc1,-4%
9,Cc1cnc(C(=O)Nc2nccs2)cn1,-22%
10,Cc1ccc(/C=N/NC(=O)c2cc(C)oc2C)o1,-5%
11,O=C(NCc1cccs1)C1CCC(CNS(=O)(=O)c2cccs2)CC1 (stereo not given),-16%
12,NC(=O)c1ccsc1NC(=O)CS(=O)(=O)c1ccccc1,-9%
13,O=C(Nc1cccc2[nH]ncc12)c1ccc(F)cc1,-7%
14,CCCCC1C2=C(CCCC2=O)OC2=C1C(=O)CCC2,-13%
15,COc1ccc(C)cc1-n1nnnc1SCc1nc2ccccc2c(=O)[nH]1,-16%
16,C=CCNC(=O)COc1ccc(Oc2ccccc2)cc1,-6%
17,CCOc1cccc(/C=N/NC(=O)c2ccc3c(c2)OCCO3)c1O,-10%
18,O=c1c2cccnc2[nH]c(=S)n1CCC1=CCCCC1,-3%
19,CCC(C)c1ccccc1NC(=O)c1[nH]c(C)c(C(C)=O)c1C (stereo not given),-12%
20,c1ccc(SSc2ccccn2)nc1,-21%
21,O=C(c1ccco1)N(c1ccccn1)c1ccccn1,-13%
22,O=C(NC(=S)Nc1ccccc1F)c1ccc(Br)o1,43% (active)

row,Compound,"activity increase over dofetilide control, less the hit threshold"
1,O=C(Nc1ccccc1C(=O)O)c1ccc(NC(=O)C2CC2)cc1,-2%
2,NC(=O)Cn1c2[n+](c3ccccc31)CC(O)CS2 (stereo not given),-24%
3,O=C(NNC(=S)Nc1ccccc1)c1cccc(S(=O)(=O)N2CCOCC2)c1,-12%
4,O=C1NCC(=O)N2C(c3ccccc3)c3[nH]c4ccccc4c3C[C@@H]12 (stereo not given in full),-22%
5,CC12CCC(C(=O)OC3CCCCC3)(OC1=O)C2(C)C (stereo not given),-17%
6,CCOC(=O)c1c(C)[nH]c(C)c1S(=O)(=O)N1CCCCC1,4% (active)
7,O=C(NC(=S)NCCC1=CCCCC1)c1ccco1,50% (active)
8,Cc1ccccc1NC(=S)NC(=O)c1cc(-c2ccccc2)nc2ccccc12,27% (active)
9,O=C(NC1CCCC1)C(c1ccncc1)N(C(=O)Cn1nnc(-c2ccccc2F)n1)c1cccc(F)c1 (stereo not given),-14%
10,Oc1c(Br)cc(Br)cc1C=Nc1ccc2[nH]ncc2c1,-2%
11,COc1ccc2nc(/N=C/c3c(C)[nH]n(-c4ccc(C)cc4)c3=O)sc2c1,62% (active)
12,O=C(N/N=C/c1ccccn1)c1cc(-c2ccc(Br)cc2)nc2ccccc12,-46%
13,O=C(COC(=O)C1C2CC3OC(=O)C1C3C2)Nc1ccc(Cl)cc1 (stereo not given),-17%
14,CCCN(CCC)C(=S)NC(=O)c1ccc(-c2ccccc2)cc1,97% (active)
15,C/C(=N/NC(=O)c1cc2ccccc2cc1O)c1ccco1,40% (active)
16,S=c1nn[nH]n1C12CC3CC(CC(C3)C1)C2,27% (active)
17,Cc1ccc(NC(=S)NC(=O)c2sc3ccccc3c2Cl)c(C(=O)O)c1,-1%
18,CCC(=O)Nc1ccc(N2CCOCC2)c(S(=O)(=O)Nc2ccc(OC)cc2)c1,-26%
19,COc1cc(C2c3c(n[nH]c3C)C(=O)N2c2ccc(C)cc2)ccc1O (stereo not given),-15%
20,O=C(NC(=S)N1CCCCCC1)c1ccc(Cl)cc1Cl,11% (active)
21,O=c1cc(-c2ccccc2)nc2c(-c3ccccc3)c(C(F)(F)F)[nH]n12,56% (active)
22,Cc1cc2[nH]c(=O)c(=O)[nH]c2cc1S(=O)(=O)N1CCN(c2cccc(C)c2C)CC1,-5%

row,Compound,"activity increase over dofetilide control, less the hit threshold"
1,CC1CN(S(=O)(=O)c2ccc(-c3nc4ccccc4s3)cc2)CC(C)O1 (stereo not given),7% (active)
2,C/C(=N/NC(=O)c1sc(NS(=O)(=O)c2ccccc2)nc1C)c1sc(N)nc1C,-15%
3,CCOc1ccc2nc(N3C(=O)/C(=C/c4ccccc4)NC3=S)sc2c1,71% (active)
4,Brc1ccc(-c2csc(N3CCCCCC3)n2)cc1,-3%
5,COc1ccc(CCNC(=O)C(=O)Nc2ccc3c(c2)OCO3)cc1OC,-22%
6,O=C(CCNC(=O)C1CCN(S(=O)(=O)c2ccc(F)cc2)CC1)NCc1ccc(Cl)cc1,-16%
7,CCOC(=O)N1CCC(N2C(=O)c3ccccc3C2Nc2cccnc2)CC1 (stereo not given),11% (active)
8,CCCOc1ccc(C(=O)NNC(=S)NC(=O)c2ccco2)cc1,-41%
9,S=c1nc(C2CCCCC2)n(-c2ccccc2)[nH]1,24% (active)
10,c1ccc2oc(-c3ccn[nH]3)cc2c1,-10%
11,S=c1[nH]c2cc(Cl)ccc2s1,93% (active)
12,Cc1cc(C)c(-c2cc(NC(=O)COC(=O)c3ccc(NC(=O)CC#N)cc3)n(-c3ccccc3)n2)cc1C,-15%
13,CCn1c(=S)[nH]c2sc3c(c2c1=O)CCCC3,27% (active)
14,COCCn1cnc2c1c(=O)n(CC#N)c(=O)n2Cc1ccccc1,-14%
15,O=C(O)CN1C(=O)C(=O)N(Cc2ccc(C(F)(F)F)cc2)C1=O,6% (active)
16,Cc1cccc(/C=C/C(=O)c2cc(Br)ccc(=O)c2O)c1,-14%
17,S=c1[nH]cc(Cc2ccccc2)s1,-5%
18,Cc1cccc(NC(=S)NC(=O)c2ccc(Br)o2)c1C,6% (active)
19,CC1(C)CC2CC(C)(CN2C(=S)NC(=O)c2ccccc2Cl)C1 (stereo not given),28% (active)
20,CSc1nc2ccc(S(=O)(=O)N3CCc4ccccc43)cc2s1,0%
21,CCOC(=O)NC(=S)Nc1ccc(C(C)(C)C)cc1,3% (active)
22,NS(=O)(=O)c1ccc(Sc2ccc3c(c2)CCC3)nc1,-2%

row,Compound,"activity increase over dofetilide control, less the hit threshold"
1,Cc1nn(-c2ccc(Cl)nn2)c(=O)c2ccccc12,-12%
2,CCC(C)(C)NC(=O)c1ccc(Sc2nncn2C)c([N+](=O)[O-])c1,-4%
3,Cn1c(/N=C/c2c(O)ccc3ccccc23)nc2ccccc21,-32%
4,CC(Oc1ccc(Br)cc1)c1nc2c3ccccc3nc(=S)n2[nH]1 (stereo not given),0%
5,COc1ccc(C)cc1NC(=O)C(=O)NNC(=O)c1ccco1,55% (active)
6,O=C(c1cccs1)N1CCN=C1SCc1ccccc1,-20%
7,CCCCNC(=O)c1onc(CSc2nc3ccccc3[nH]2)c1C(=O)NCCCC,-12%
8,CCc1ccc2[nH]c(=O)c(-c3ccccc3)c(O)c2c1,-20%
9,N#Cc1cccc(N=c2ssnc2Cl)c1,-32%
10,CCCc1cc(C(=O)NNC(=S)Nc2cccc(C)c2)cs1,-22%
11,COc1ccc(CCNC(=O)c2cc3ccccc3oc2=O)cc1,-8%
12,CCOc1cc(N2CCOCC2)c(OCC)cc1NC(=O)Cc1ccccc1,-2%
13,CCCc1nc(SCC(=O)Nc2cc(C)on2)c2ccccc2n1,-10%
14,COC(=O)CC1C(=O)NCCN1C(=S)NC(=O)c1sc2ccccc2c1Cl (stereo not given),-1%
15,COc1ccc(-n2c(=S)[nH]c3ccccc3c2=S)cc1,-12%
16,O=C(O)CN1C(=O)c2ccc(Oc3ccc4c(c3)C(=O)N(CC(=O)O)C4=O)cc2C1=O,-10%
17,COc1ccc(S(=O)(=O)Nc2cccnc2)cc1,-11%
18,Cn1c(=O)c2sc3c(c2n(CC(=O)Nc2ccccc2)c1=O)COC(C)(C)C3,-12%
19,CC(C)OC(=O)CSc1nnc(C2CCCCC2)n1N,-15%
20,Cn1cc(CCC(=O)N2CCCC(Nc3ccc(F)cc3)C2)cn1 (stereo not given),-13%
21,O=C(NC(=S)N1CCc2ccccc21)c1ccccc1Br,92% (active)
22,CC1CN(C(=S)NC(=O)c2ccc(Cl)cc2)CC(C)O1 (stereo not given),5% (active)

row,Compound,"activity increase over dofetilide control, less the hit threshold"
1,COc1ccc(N(C(=O)c2ccco2)S(=O)(=O)c2cccs2)cc1,-6%
2,Cc1cccnc1NC(=O)c1csnn1,-3%
3,O=[N+]([O-])c1cc(Cl)cc(/C=N/NC(=S)Nc2ccc(S(=O)(=O)N3CCOCC3)cc2)c1O,-3%
4,Cc1ccc(SCc2ccc(C(=O)N3CCCC3)cc2)cc1,9% (active)
5,Cc1ccc2[nH]c(=O)c(C(c3nnnn3C3CCCC3)N3CCCc4ccccc43)cc2c1 (stereo not given),-4%
6,Cc1nc2c(C(=O)NCCc3ccccc3)c[nH]n2c(=O)c1Cl,-3%
7,COc1cccc(OCC(=O)NNC(=O)C(=O)Nc2cccc(C)c2)c1,50% (active)
8,C/C(=C\C(=O)c1ccccc1)NNC(=O)c1ccc(Cl)cc1,3% (active)
9,COC(=O)c1cc2sc(Cl)cc2n1CC(=O)NCC1CCCO1 (stereo not given),-8%
10,Cc1[nH]c(-c2ccccn2)nc(=S)c1Cl,61% (active)
11,O=C(NC(=S)N1CCc2ccccc21)c1ccco1,-11%
12,Cc1ccc(C(=O)Nc2nc(=O)n(C)s2)cc1,-1%
13,O=C(CCc1ccccc1)NC(=S)Nc1cc(C(F)(F)F)ccc1N1CCOCC1,-14%
14,CC(C)Cn1c(=S)[nH]c2cc(Cl)ccc21,5% (active)
15,Cc1ccc(C(=O)COC(=O)C2CCC2)cc1,4% (active)
16,CCOc1ccc(S(=O)(=O)Nc2nc3ccccc3nc2-n2ccc(=NC(=O)c3cccs3)cc2)cc1,-6%
17,CC(=O)n1nc(-c2ccncc2)nc1SCC(=O)Nc1cccc(Cl)c1,-10%
18,Cc1cc(C(=O)NNC2CC(=O)N(c3ccc4ccccc4c3)C2=O)c(C)o1 (stereo not given),-6%
19,Cc1ccc(/C=C/C(=O)C2C(=O)c3ccccc3C2=O)cc1,42% (active)
20,O=C(CN1CCCCCCC1)Nc1cccc(Cl)c1Cl,-14%
21,O=C(NNC(=S)NC(=O)c1sc2ccccc2c1Cl)c1ccc(Cl)cc1,70% (active)
22,CSc1nc2c(c(=O)[nH]1)C(c1ccc(F)cc1)CC(=O)N2 (stereo not given),18% (active)
